Measured values as given in the supplement of paper PMC11732987, “Enantioselective OTUD7B fragment discovery through chemoproteomics screening and high-throughput optimisation” (Communications Chemistry, 2025).

How the values were obtained:
Assay in all cases: log2 ratio of Biotin-Ahx-Ub-VS probe labelling (fragment/DMSO); higher = less target engagement (more negative = stronger competition), active = hit call of the paper (q ≤ 0.05, log2 ratio ≤ -1)
Conditions in all cases: compound concentration: 200 uM; treatment time: 3 h
USP42 = target: T1, USP42 (UniProt Q9H9J4)
T1 sequence (whole entry): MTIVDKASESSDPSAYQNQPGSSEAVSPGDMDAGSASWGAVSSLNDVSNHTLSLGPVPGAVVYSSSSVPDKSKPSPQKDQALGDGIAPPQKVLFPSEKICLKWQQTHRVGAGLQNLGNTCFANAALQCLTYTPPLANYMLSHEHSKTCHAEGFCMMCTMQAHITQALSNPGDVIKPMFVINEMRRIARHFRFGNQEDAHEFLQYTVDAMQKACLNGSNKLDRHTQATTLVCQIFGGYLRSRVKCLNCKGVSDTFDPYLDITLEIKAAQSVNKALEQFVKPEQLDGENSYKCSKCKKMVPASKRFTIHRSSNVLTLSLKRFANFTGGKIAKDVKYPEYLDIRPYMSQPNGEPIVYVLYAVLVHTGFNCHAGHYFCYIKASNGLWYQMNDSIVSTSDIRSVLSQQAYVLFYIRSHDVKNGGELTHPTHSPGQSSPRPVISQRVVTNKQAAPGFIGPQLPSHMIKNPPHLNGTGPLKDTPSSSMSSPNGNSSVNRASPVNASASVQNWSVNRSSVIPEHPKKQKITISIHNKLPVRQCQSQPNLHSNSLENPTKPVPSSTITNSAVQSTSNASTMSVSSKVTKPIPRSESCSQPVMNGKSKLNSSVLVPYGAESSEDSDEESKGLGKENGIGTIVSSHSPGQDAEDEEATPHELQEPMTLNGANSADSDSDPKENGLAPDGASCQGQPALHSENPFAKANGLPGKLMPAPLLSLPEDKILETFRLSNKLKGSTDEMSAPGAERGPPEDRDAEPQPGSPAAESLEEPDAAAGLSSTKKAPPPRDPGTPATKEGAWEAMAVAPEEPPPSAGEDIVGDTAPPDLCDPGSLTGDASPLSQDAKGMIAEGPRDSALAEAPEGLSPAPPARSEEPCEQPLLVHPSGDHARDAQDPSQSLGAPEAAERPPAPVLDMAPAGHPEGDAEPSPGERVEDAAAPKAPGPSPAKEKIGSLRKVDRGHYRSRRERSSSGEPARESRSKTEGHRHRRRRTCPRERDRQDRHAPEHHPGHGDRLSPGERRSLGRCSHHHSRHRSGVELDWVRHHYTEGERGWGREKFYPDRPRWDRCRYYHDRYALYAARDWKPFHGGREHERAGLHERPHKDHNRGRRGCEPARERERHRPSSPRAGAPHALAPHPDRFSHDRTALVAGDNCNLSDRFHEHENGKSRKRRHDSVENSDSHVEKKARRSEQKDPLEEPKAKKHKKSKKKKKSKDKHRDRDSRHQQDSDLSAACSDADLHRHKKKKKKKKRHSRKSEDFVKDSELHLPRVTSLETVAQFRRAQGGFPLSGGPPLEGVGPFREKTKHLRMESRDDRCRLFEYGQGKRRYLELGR
Outline: (§1)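 Labelled DUBs from HEK293T lysate were NeutrAvidin-enriched, digested with LysC and trypsin, and run by diaPASEF LC-MS/MS. Before that, each 495 µg sample in Tris/CHAPS/IGEPAL buffer with protease inhibitors was treated in triplicate with fragment at 200 µM or vehicle for 3 h, then with Biotin-Ahx-Ub-VS at 0.5 µM final for 1 h. Values are average log2 ratios of fragment over vehicle by unpaired t-test, based on global-median-normalised Spectronaut label-free quantities from proteins with ≥2 unique peptides.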

USP46 = USP46 (UniProt P62068)
USP46, sequence (P62068 whole entry): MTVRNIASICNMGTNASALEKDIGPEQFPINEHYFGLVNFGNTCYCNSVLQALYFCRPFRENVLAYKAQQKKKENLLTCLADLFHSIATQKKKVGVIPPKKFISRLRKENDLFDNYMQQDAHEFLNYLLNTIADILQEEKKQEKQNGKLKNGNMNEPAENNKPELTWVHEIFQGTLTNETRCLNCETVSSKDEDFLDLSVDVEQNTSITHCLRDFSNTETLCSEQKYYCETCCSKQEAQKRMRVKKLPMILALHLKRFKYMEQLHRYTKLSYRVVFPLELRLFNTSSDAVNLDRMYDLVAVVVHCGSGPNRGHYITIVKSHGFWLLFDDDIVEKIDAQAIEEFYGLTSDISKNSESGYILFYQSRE
Outline: as §1

USP47 = target: T2, USP47 (UniProt Q96K76)
T2 sequence (whole entry): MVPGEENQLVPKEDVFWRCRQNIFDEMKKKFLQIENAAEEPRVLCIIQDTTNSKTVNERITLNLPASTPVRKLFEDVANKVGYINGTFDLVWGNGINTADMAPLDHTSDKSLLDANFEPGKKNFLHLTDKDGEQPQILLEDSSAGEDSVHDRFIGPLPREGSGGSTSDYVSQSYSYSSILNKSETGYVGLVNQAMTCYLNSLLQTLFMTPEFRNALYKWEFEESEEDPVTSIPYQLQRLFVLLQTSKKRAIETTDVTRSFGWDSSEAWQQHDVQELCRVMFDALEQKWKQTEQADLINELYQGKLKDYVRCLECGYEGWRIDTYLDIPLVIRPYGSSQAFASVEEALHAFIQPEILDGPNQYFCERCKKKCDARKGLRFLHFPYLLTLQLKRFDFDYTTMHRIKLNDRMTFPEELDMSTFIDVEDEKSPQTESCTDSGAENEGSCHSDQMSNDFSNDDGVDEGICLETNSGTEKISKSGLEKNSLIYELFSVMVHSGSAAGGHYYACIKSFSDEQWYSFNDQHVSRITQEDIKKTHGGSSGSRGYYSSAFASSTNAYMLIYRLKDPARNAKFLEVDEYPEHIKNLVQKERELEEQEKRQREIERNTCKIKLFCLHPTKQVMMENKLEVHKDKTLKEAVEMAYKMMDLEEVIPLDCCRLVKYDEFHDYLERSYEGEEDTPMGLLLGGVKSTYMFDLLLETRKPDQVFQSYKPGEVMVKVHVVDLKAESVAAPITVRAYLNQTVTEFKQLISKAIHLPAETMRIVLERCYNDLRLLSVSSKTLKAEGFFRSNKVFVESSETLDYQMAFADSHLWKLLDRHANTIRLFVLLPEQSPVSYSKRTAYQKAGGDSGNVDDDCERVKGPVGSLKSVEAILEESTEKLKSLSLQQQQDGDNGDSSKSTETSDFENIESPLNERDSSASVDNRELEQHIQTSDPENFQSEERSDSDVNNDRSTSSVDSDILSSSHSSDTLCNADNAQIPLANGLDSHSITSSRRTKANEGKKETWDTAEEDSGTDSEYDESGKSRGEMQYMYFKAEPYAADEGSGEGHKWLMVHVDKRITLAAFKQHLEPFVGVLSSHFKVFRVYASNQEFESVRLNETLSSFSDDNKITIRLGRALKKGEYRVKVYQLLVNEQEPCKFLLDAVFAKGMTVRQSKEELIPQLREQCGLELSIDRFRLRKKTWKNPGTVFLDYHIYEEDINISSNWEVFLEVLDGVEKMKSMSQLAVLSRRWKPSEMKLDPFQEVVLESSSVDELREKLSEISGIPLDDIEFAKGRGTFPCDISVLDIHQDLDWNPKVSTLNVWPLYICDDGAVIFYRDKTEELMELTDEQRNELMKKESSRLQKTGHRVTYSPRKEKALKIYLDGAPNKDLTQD
Outline: as §1

USP48 = target: T3, USP48 (UniProt Q86UV5)
T3 sequence (whole entry): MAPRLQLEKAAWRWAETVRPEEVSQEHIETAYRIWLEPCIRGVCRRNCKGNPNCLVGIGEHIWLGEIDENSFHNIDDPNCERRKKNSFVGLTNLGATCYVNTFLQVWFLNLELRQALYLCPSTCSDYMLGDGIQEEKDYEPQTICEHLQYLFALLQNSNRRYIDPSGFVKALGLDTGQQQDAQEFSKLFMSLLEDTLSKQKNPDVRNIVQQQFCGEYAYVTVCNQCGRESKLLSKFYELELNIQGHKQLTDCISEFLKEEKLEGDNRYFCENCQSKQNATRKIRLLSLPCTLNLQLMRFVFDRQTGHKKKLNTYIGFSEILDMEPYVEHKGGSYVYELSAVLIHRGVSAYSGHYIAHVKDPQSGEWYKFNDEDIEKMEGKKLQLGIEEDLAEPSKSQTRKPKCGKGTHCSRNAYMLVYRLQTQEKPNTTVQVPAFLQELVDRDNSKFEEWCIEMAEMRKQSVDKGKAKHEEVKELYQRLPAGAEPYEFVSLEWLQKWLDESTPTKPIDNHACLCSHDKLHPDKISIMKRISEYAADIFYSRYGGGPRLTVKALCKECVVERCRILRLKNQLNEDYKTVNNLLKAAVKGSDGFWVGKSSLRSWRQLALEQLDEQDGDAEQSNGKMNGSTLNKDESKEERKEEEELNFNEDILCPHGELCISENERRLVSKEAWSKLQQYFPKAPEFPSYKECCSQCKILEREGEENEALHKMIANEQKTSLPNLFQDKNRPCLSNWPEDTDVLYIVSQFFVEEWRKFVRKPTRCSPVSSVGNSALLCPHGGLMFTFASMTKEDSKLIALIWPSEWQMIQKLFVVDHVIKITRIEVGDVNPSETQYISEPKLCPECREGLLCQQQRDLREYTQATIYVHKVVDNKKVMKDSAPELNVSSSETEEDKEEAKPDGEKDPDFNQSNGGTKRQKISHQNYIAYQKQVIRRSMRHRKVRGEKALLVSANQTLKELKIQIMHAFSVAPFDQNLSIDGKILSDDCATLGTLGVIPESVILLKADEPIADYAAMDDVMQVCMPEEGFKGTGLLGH
Outline: as §1

USP5 = target: T4, USP5 (UniProt P45974)
T4 sequence (whole entry): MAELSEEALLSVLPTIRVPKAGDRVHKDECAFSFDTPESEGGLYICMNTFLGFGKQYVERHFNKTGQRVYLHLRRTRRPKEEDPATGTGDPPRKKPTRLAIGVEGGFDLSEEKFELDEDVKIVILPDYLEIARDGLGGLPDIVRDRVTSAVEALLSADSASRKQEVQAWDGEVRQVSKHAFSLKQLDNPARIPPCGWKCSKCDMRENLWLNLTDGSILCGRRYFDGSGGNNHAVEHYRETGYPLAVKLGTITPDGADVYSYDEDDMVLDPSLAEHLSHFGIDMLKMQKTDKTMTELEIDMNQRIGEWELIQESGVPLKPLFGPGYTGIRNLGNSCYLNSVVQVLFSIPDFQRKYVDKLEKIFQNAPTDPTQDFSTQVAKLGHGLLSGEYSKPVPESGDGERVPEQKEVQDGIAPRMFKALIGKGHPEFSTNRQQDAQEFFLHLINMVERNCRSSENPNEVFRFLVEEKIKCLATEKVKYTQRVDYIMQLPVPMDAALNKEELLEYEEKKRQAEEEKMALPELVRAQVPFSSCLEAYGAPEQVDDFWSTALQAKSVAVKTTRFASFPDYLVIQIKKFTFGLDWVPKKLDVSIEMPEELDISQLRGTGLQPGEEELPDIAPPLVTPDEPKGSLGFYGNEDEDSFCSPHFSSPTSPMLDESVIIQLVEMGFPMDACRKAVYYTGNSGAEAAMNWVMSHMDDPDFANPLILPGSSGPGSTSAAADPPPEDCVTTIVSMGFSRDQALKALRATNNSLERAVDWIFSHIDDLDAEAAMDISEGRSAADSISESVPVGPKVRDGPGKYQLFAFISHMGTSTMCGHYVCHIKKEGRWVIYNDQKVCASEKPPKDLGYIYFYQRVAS
Outline: as §1

USP54 = USP54 (UniProt Q70EL1)
USP54, sequence (Q70EL1 whole entry): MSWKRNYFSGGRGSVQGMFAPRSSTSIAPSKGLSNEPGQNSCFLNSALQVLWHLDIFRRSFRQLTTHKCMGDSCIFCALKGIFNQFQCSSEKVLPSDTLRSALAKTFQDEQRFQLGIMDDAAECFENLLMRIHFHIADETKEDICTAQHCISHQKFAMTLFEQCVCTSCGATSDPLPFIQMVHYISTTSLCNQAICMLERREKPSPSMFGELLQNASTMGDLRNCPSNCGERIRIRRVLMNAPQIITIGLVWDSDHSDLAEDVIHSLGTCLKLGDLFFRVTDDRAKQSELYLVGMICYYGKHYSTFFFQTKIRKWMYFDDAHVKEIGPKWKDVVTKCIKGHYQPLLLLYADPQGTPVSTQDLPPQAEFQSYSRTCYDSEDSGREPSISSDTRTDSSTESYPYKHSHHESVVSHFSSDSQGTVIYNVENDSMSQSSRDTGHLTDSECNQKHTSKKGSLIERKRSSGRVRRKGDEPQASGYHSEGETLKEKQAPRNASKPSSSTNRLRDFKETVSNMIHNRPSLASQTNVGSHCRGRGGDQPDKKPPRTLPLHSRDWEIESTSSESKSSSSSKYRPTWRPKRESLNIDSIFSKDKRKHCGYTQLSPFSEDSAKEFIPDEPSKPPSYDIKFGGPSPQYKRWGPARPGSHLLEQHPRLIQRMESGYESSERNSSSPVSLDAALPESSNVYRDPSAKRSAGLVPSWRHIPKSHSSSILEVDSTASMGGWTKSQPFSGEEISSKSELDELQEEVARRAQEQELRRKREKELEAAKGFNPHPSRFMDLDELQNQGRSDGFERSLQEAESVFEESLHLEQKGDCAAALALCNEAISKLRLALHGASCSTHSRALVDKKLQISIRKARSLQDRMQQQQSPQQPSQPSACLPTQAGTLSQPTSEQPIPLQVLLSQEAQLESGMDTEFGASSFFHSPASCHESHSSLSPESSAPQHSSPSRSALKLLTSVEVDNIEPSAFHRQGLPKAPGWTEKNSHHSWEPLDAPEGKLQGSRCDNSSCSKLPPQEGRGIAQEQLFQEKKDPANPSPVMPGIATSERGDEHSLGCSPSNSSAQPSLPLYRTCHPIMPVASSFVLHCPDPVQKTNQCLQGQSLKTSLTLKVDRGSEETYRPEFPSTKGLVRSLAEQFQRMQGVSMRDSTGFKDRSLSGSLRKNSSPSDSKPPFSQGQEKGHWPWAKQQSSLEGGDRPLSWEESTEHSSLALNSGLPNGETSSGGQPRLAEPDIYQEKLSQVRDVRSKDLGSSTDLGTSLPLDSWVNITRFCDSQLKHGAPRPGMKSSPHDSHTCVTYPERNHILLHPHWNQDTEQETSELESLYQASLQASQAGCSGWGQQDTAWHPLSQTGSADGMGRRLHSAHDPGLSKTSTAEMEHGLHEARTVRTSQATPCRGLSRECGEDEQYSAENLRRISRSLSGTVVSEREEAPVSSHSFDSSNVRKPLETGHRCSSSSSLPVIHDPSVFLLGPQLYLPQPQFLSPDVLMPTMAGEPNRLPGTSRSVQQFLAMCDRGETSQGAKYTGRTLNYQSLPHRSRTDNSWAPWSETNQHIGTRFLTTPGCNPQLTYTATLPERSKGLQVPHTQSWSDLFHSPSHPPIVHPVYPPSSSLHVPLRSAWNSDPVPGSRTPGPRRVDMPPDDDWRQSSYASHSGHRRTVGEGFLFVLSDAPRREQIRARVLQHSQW
Outline: as §1

USP7 = USP7 (UniProt Q93009)
Outline: as §1

USP8 = target: T5, USP8 (UniProt P40818)
T5 sequence (whole entry): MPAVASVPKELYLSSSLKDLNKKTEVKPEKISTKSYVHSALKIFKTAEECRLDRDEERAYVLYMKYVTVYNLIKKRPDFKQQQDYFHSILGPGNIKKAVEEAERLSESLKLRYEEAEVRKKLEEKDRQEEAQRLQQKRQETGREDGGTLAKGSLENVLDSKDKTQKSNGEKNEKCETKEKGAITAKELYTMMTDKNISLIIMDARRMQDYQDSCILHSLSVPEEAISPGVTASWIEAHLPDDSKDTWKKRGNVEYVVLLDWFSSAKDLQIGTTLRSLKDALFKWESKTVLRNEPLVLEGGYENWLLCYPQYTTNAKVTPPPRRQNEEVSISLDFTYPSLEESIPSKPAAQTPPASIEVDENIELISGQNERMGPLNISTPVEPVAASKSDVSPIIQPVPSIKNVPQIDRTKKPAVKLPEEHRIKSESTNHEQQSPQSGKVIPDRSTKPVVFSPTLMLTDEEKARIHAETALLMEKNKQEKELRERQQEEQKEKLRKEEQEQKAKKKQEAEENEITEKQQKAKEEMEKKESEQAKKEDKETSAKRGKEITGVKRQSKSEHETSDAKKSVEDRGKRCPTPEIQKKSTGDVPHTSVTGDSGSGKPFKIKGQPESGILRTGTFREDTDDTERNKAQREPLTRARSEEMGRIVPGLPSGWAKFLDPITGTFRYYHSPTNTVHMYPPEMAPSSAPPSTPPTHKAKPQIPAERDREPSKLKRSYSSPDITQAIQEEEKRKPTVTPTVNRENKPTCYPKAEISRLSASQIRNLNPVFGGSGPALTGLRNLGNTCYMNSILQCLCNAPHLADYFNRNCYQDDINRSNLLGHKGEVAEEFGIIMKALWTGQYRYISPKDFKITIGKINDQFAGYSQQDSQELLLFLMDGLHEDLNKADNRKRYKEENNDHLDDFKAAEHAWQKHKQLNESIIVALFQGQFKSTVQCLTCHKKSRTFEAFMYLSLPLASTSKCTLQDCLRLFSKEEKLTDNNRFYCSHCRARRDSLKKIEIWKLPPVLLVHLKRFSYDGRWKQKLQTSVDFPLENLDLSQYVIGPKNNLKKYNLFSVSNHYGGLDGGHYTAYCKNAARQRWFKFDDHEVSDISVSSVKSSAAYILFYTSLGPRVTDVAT
Outline: as §1

USP9X = USP9X (UniProt Q93008)
USP9X, sequence (Q93008 whole entry): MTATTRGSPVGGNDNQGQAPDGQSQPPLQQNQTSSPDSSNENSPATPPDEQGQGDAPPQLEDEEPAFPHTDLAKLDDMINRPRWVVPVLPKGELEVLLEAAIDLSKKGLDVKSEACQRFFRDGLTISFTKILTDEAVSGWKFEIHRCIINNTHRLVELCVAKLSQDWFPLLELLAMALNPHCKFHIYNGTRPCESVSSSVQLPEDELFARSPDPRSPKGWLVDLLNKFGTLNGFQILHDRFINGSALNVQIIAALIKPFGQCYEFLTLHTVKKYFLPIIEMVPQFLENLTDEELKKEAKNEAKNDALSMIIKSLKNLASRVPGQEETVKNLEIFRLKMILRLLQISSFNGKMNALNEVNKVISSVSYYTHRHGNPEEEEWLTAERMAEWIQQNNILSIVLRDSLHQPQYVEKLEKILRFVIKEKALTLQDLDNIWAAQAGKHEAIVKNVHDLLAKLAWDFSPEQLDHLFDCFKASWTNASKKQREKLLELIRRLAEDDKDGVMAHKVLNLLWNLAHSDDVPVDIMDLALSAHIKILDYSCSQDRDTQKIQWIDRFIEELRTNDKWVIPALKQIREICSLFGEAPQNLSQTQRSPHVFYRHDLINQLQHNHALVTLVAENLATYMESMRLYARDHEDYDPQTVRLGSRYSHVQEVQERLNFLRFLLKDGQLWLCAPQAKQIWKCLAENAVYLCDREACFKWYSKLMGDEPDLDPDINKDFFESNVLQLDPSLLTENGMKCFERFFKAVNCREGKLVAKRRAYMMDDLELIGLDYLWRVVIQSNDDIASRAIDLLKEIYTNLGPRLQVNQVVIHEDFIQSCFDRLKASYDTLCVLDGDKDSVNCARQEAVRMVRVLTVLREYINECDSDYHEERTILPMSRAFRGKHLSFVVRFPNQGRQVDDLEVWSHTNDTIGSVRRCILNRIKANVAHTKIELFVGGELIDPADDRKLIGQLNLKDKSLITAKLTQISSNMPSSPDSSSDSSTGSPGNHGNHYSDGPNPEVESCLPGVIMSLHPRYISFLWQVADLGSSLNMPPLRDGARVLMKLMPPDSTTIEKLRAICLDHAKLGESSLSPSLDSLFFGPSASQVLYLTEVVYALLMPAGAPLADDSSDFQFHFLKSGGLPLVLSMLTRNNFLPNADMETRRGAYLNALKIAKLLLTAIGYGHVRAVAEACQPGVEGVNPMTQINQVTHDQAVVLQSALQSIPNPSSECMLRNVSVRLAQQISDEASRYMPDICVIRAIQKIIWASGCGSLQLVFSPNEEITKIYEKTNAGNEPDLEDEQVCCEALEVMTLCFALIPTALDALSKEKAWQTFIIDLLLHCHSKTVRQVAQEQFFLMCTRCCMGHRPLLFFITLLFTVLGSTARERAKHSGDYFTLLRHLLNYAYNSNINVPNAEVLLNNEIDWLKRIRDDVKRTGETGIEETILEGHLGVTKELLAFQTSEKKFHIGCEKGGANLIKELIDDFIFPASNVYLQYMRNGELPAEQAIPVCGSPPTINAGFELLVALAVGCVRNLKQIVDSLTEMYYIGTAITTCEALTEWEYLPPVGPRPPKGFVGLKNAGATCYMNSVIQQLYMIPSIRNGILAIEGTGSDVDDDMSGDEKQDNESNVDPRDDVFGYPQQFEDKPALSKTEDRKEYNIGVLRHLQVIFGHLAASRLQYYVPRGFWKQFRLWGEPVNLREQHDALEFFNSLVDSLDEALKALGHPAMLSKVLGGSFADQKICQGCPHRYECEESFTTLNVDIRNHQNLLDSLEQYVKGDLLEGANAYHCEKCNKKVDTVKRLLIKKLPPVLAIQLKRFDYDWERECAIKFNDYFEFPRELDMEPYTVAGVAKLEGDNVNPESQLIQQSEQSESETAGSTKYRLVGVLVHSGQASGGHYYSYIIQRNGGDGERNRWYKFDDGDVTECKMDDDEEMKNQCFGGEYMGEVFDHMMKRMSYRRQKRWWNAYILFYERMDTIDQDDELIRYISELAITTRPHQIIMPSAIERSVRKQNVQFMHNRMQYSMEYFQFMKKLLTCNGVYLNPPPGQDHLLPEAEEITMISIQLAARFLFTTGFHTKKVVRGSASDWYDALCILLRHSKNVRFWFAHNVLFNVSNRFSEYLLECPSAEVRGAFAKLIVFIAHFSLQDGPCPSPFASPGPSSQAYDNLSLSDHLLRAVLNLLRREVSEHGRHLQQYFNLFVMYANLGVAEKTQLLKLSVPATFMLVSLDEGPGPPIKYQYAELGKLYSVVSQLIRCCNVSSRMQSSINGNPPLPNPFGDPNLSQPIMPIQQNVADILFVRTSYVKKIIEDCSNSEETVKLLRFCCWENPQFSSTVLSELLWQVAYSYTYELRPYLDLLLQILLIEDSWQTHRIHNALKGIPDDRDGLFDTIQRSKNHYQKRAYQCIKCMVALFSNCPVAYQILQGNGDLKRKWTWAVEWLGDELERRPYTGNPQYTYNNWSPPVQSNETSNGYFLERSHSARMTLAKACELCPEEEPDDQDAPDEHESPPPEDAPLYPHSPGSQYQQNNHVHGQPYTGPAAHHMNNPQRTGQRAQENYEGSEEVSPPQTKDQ
Outline: as §1

UniProt O00487 = target: UniProt O00487
UniProt O00487, sequence (O00487 whole entry): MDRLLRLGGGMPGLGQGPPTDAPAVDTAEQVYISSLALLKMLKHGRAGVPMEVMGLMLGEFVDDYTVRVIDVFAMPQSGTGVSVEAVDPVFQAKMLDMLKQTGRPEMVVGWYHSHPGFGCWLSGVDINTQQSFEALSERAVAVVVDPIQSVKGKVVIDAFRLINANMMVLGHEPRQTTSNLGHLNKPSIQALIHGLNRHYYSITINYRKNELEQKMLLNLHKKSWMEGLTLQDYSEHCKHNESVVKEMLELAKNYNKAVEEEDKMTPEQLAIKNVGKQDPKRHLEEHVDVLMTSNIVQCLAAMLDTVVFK
Outline: as §1

Measured: log2 ratio of Biotin-Ahx-Ub-VS probe labelling

Cc1n[nH]c2c1CN(C(=O)CCl)CC2
active: USP47 -1.08 | USP8 -1.11
inactive: USP42 0.421 | USP46 -0.91 | USP48 -0.779 | USP5 -0.67 | USP54 0.337 | USP7 -0.758 | USP9X -0.85 | UniProt O00487 -0.184
